The full ranking holds about 5,800 sequences; the median of “enrichment r” is about 0.68, and the highest 2% start at about 11. A selection follows.
B1: ENSG00000070961:be:win_5851|3pUTR|ENSG00000070961|bound_else_gene|NA|bound_elsewhere_windowed (ssRNA)
RNA: GGGAGUUCUACAGUCCGACGAUCAUGAAUGUAAUUACCAAAAGAUUUAGAAGUGCAUGUGCUUUGGAGGAUUUGUAUUGAGCUUUUACAGUAUUCAUUUUUCAACUCAAGGCAAUGGCUUUCUACACCAACUCUAAUCCAUAACAACAGAGGAUUGAGCAUCA
B2: ENSG00000070961:be:win_3451|CDS|ENSG00000070961|bound_else_gene|NA|bound_elsewhere_windowed (ssRNA)
RNA: GGGAGUUCUACAGUCCGACGAUCAGGAUAGAAGAUUCAGAGCCUCAUAUCCCCCUUAUUGAUGACACUGAUGCCGAAGAUGAUGCUCCUACAAAACGUAACUCCAGUCCUCCACCCUCUCCCAACAAAAAUAACAAUGCUGUUCAACAGAGGAUUGAGCAUCA
B3: chr11:61866962:61867357:+|3pUTR|ENSG00000134824|msi1|FALSE|unique (ssRNA)
RNA: GGGAGUUCUACAGUCCGACGAUCAGAUUCAGGGGAAGGGCAGGCACCAACAACUCAGAAUGGGGGCUUUCGGGGAGGGCGCCUAGUCCCCCCAGCUCUAAGCAGCCAGGAGGGACCUGCAUCUAAGCAUCUGGGUUGCCAUGGCAACAGAGGAUUGAGCAUCA
B4: chr2:32508095:32508220:+|CDS|ENSG00000115760|unk|total|mutant (ssRNA)
RNA: GGGAGUUCUACAGUCCGACGAUCAGCCGAAGCCGCUUCUGCUGUCUGCCUCCGACUACAUCGUCCACGGGAUGCCAGCACAUCCGGCCUUUCACAAAUUAAAUUAUUGGGGCUCACUGCUUUUGGUACCACCUCUUCUGCAACCAACAGAGGAUUGAGCAUCA
B5: chr14:92797766:92797867:+|CDS|ENSG00000066455|msi1|total|mutant (ssRNA)
RNA: GGGAGUUCUACAGUCCGACGAUCCAUUUUGUGCGAAGAAAAAAGUCAGAACCUGAUGAUGAGCUGCUGUUUGAUUUUCUUAACCGUUCACAGAAGGAGCCUACCGGGAGGGUGGAAAUCAGAAAGGAAAAAGGCAAGACACCUCAACAGAGGAUUGAGCAUCA
B6: chr18:70325936:70326038:+|CDS|ENSG00000170677|unk|total|mutant (ssRNA)
RNA: GGGAGUUCUACAGUCCGACGAUCAGCUUUCGCUCCCAUGGUAAAACACUUCACACCCGAAUUGAGCACUCAAAUGGCCGGUUCCGCUUUUAUGAACAGCCAGAUGUGGAAGGACAUACGUCCACCGUUGAUCUAAUUGAGCAUCAACAGAGGAUUGAGCAUCA
B7: chr11:43405833:43405939:+|CDS|ENSG00000052841|unk|FALSE|unique (ssRNA)
RNA: GGGAGUUCUACAGUCCGACGAUCGGCCCAAACCCCUGACUGUUCCAUAACUGACUUCAGAAAAAGCCACACUCUGUCCUACUUAGUCAAAGAAUUAGAGGUUCGCAUGGAUCUGAAAGCCAAAAUGCCAGAUGACCAUGCACGCAACAGAGGAUUGAGCAUCA
B8: chr6:1612588:1612689:+|3pUTR|ENSG00000054598|msi1|total|mutant (ssRNA)
RNA: GGGAGUUCUACAGUCCGACGAUCUUUAUUCAUGGACUUGUUUUAAAAUGUAAAUUGCAACACCGUAAUUUAUUUUUAAUUUGCCGUUGGAUGUCGUGGACCAAACGCCAGAAAGUGUUCCCAAAACCUGACGUUAAAUUGCCUCAACAGAGGAUUGAGCAUCA
B9: chr2:111862450:111862553:-|CDS|ENSG00000153107|unk|FALSE|unique (ssRNA)
RNA: GGGAGUUCUACAGUCCGACGAUCUCUUUUUCAGGGGUGCAAAGGUUCAACAUUUCAAGCCAUAAUCAGUCUCCAAAGAGACAUAGUAUUUCUCAUUCUCCAAAUAGUAAUUCUAAUGGCUCCUUUCUUGCACCAGAAACGGAGCAACAGAGGAUUGAGCAUCA
B10: chr7:83961326:83961382:-|CDS_3pUTR|ENSG00000075213|msi1_unk|FALSE|overlapping (ssRNA)
RNA: GGGAGUUCUACAGUCCGACGAUCAAACAGGAGGACCCACGAAUUUGAGAGGGCACCCAGGAGUGUCUGAGCUGCAUUACCUCUAGAAACCUCAAACAAGUAGAAACUUGCCUAGACAAUAACUGGAAAAACAAAUGCAAUAUACAACAGAGGAUUGAGCAUCA
B11: ENSG00000124766:be:win_3951|3pUTR|ENSG00000124766|bound_else_gene|NA|bound_elsewhere_windowed (ssRNA)
RNA: GGGAGUUCUACAGUCCGACGAUCGUUUGGGGGAAAAAAAAGAAAAAAUCAUGCCAGCUAAUCAUGUCAAGUUCACUGCCUGUCAGAUUGUUGAUAUAUACCUUCUGUAAAUAACUUUUUUUGAGAAGGAAAUAAAAUCAGCUGCAACAGAGGAUUGAGCAUCA
B12: chr17:29262523:29262623:-|3pUTR|ENSG00000108256|msi1_unk|FALSE|overlapping (ssRNA)
RNA: GGGAGUUCUACAGUCCGACGAUCACUUUGACUGAUAUUGUAAUUUUCAAAUGUAUAAUAUGUUUACAGAUGUGCCCUGCAUUUAGUCUGCCUUGUUCCUAUUUUGAUUUUUGUUGAGUCUCCUGCCUGCUUGCCAAAAGCUAGCAACAGAGGAUUGAGCAUCA
B13: chrX:149581652:149582231:-|three_prime_utr|ENSG00000267978|control|control|control (ssRNA)
RNA: GGGAGUUCUACAGUCCGACGAUCCAAAUGUUCUUUUAAUGGUCAGUUUAAUGAACUUCACCAUCGAAGUUAAUGAAUGACAGUAGUCACACAUAUUGCUGUUUAUGUUAUUUAGGAGUAAGAUUCUUGCUUUUGAGUCACAUGCAACAGAGGAUUGAGCAUCA
B14: chr15:48879495:48879609:+|3pUTR|ENSG00000255302|msi1|total|mutant (ssRNA)
RNA: GGGAGUUCUACAGUCCGACGAUCGACACUAAAUGUGUGUGAAUGUACAAAGAAAACAAACCAUUGCUUAUGCUGUUAUAUACCCGAGAAAUUUUGUUUUGCUUGCUGUUUUAACUUGACAGAUGAAGGACUUCCGUUGAACUUCAACAGAGGAUUGAGCAUCA
B15: chr16:87831719:87831834:-|3pUTR|ENSG00000103257|msi1_unk|FALSE|overlapping (ssRNA)
RNA: GGGAGUUCUACAGUCCGACGAUCCCUGCGUUUGGAGGCCCCUGGGCUCUCACCCAGUCCCCACCCGCCUGCAGAGAGGGAACUAGGGCACCCCUUGUUUCUGUUGUUCCCGUGAAUUUUUUUCGCUAUGGGAGGCAGCCGAGGCAACAGAGGAUUGAGCAUCA
B16: chr8:93925380:93925481:+|3pUTR|ENSG00000164951|msi1|total|mutant (ssRNA)
RNA: GGGAGUUCUACAGUCCGACGAUCAUUUAUUUCUAAAUGUUUUGACUGGGCAUUUUUCUUUUAAUGAAAUAUGUGGACUGCUCCCGCAAACCCUAUUUUCAGCUACUAUUUGAAUAUUCUUGAACACCACCACUGAAGAGUUUCCAACAGAGGAUUGAGCAUCA
B17: chr14:88572724:88572825:+|CDS|ENSG00000100722|unk|FALSE|unique (ssRNA)
RNA: GGGAGUUCUACAGUCCGACGAUCGUGACACUUACAUAUGGUUCUUCUCGCCCUUCUAUUGAAAUUUAUCGACCACCUGCAAGUAGAAAUGCAGAUAGUGGUGUUCAUUUAAACAGGUUGCAAUUUCAACAGCAGCAGAAUAGUCAACAGAGGAUUGAGCAUCA
B18: chr17:42200006:42200107:-|3pUTR|ENSG00000173757|unk|FALSE|unique (ssRNA)
RNA: GGGAGUUCUACAGUCCGACGAUCAAGCUGCCGUUUGCCUUGGCUUGGUUUCAUACACUGAUUUAUUUUUCUAUGCCAGGCAGUAGAGUCUCUCUGCCUCUGAGGAGCAGGCUACCCGCAUCCCACUCAGCCCCUCCCUACCCCCAACAGAGGAUUGAGCAUCA
B19: ENSG00000087269:stop:overlap|stop_codon|ENSG00000087269|stop_codon|NA|stop_codon (ssRNA)
RNA: GGGAGUUCUACAGUCCGACGAUCGGCUGGCUGGUCUCGAAUUCCCGACCUCAGGUAAUCCACCUGCCUUGGCCCCCCAAUUAUAGGUGUGAGCCACAGCACCCAGCCAAAAAAGUAAUUUUUUUUAGAGUAAUAAUGCUAUAACAACAGAGGAUUGAGCAUCA
B20: chr5:41382290:41382405:-|CDS|ENSG00000182836|unk|total|mutant (ssRNA)
RNA: GGGAGUUCUACAGUCCGACGAUCGGCCAAAAAGCUCAUGCGGAAAUGGUCCGCCACUCAGACAAUGAAUUUUACUGGCCAGCCCGGAGCUGGAAUUCGUUAUUUUGAUCUUCGAAUUUCCACCAAGCCCAGAGACCCCGACAACAACAGAGGAUUGAGCAUCA
B21: chr1:71064632:71064733:-|3pUTR|ENSG00000132485|msi1|total|mutant (ssRNA)
RNA: GGGAGUUCUACAGUCCGACGAUCGCUAAGACAGGAUUACCCCGGCUUGCCUGAACUUUGGGCAUGGAAGAAAGACUGGAAACCCGUUGGAAACAACAUACUUAUGGAAAAGAAAGUCAGCCUUUUUAUGCUGUUAACAGAUGUCAACAGAGGAUUGAGCAUCA
B22: chr1:183142599:183142700:+|CDS|ENSG00000135862|msi1|FALSE|unique (ssRNA)
RNA: GGGAGUUCUACAGUCCGACGAUCAACGAGAUUGAAGGCACCCUAAACAAAGCCAAAGAUGAAAUGAAGGUCAGCGAUCUUGAUAGGAAAGUGUCUGACCUGGAGAAUGAAGCCAAGAAGCAGGAGGCUGCCAUCAUGGACUAUCAACAGAGGAUUGAGCAUCA

biological target: T1, UNK ZnF1-6 (called full-length) (human, UniProt Q9C0B0 30-357); test: nsRBNS (natural sequence RNA bind-n-seq); RBNS binding buffer (assumed for nsRBNS): 25 mM Tris pH 7.5, 150 mM KCl, 3 mM MgCl2, 0.01% Triton X-100, 500 ug/ml BSA, 20 U/ml SUPERase-In, 4 C; UNK is unkempt and MSI1 is Musashi-1; names of the RNAs are library labels; protein concentration not given here; high values mean tight binding
T1 sequence: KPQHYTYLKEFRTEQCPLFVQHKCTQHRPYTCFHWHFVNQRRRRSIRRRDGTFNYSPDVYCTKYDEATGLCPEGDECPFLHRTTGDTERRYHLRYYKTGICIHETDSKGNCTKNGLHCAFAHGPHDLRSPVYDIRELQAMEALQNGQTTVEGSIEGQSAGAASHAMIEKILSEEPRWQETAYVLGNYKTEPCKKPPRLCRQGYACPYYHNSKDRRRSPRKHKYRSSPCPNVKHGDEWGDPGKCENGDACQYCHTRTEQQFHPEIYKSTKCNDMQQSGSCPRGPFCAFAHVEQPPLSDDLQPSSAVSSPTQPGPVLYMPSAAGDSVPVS

Binder | binding signal
B1 | 0.908 enrichment R
B2 | 0.813 enrichment R
B3 | 0.948 enrichment R
B4 | 0.577 enrichment R
B5 | 0.771 enrichment R
B6 | 0.461 enrichment R
B7 | 1.07 enrichment R
B8 | 0.325 enrichment R
B9 | 1.49 enrichment R
B10 | 0.962 enrichment R
B11 | 0.788 enrichment R
B12 | 0.807 enrichment R
B13 | 0.441 enrichment R
B14 | 0.453 enrichment R
B15 | 0.701 enrichment R
B16 | 0.657 enrichment R
B17 | 0.593 enrichment R
B18 | 0.936 enrichment R
B19 | 0.968 enrichment R
B20 | 0.445 enrichment R
B21 | 0.548 enrichment R
B22 | 0.678 enrichment R

From paper PMC12136788
